This is a sample that favours compounds with a hit; in the whole collection about 4.6% have one here.
D1 antagonist: antagonists of human D1 dopamine receptor | HEK293 TREx D1 cells, calcium flux, dopamine EC80; stronger effect = lower value | actives 3.2% (n = 360,000) | activity change, negative = inhibition, % at 10 µM; in the data active = activity change below about -30%; note: % is set by controls: 0 for no effect and ±100 for the full control effect
Target sequence (P21728 whole entry, looked up): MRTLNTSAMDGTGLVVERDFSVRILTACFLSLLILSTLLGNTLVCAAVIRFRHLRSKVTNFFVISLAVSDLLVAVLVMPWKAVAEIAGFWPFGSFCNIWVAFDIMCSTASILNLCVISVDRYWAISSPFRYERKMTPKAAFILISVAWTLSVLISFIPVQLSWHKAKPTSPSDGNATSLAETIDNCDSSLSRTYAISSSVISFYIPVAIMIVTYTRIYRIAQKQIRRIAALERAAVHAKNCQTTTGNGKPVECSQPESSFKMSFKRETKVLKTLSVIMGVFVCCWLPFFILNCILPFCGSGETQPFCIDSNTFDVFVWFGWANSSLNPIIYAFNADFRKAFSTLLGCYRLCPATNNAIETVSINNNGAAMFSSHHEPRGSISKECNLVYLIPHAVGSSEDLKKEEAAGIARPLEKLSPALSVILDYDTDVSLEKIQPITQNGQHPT
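After overnight tetracycline induction at 30 C, force-coupled D1 HEK293 cells took up a no-wash calcium dye at room temperature. Compounds were added and monitored 180 s, and the response to EC80 dopamine was then recorded.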
TRHR agonist: activates the human TRH receptor; TRHR cells, calcium flux fluo-8, FDSS agonist mode; activation, % at 2 µM; actives 0.18% (n = 360,000); AID 493084; note: 0% is about no effect
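Steps: seed TRHR cells overnight; add fluo-8 no-wash Ca dye, RT 30 min–1.5 h; record 10 s baseline; pin-transfer compounds; monitor fluorescence 1 cycle/s for the agonist window. Calcium increases flag candidate agonists.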
TRHR PAM: TRH receptor (human) allosteric enhancement; actives 0.66% (n = 360,000); enhancement, % at 2 µM; P34981; TRHR cells, fluo-8 calcium fluorescence, EC20 TRH enhancement; in the data active = enhancement above about 30%; note: 0% is about no effect
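TRHR-expressing cells loaded with fluo-8 calcium dye were read kinetically (ex 480/em 530) during compound addition, then stimulated with an EC20 of TRH (10 nM final). Enhancement of the Gq-mediated intracellular calcium response was scored.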
D1 PAM: enhances dopamine response at the human D1 receptor. HEK293 TREx D1 cells, calcium flux, dopamine EC20 potentiation. P21728. potentiation, % at 10 µM. AID 504651. actives 0.036% (n = 360,000); in the data active = potentiation above about 30%; note: 0% is about no effect
D1 ag: agonists of human D1 dopamine receptor. P21728. HEK293 T-REx D1 cells, calcium flux, agonist mode. activation, % at 2 µM. actives 1% (n = 360,000); note: 0% is about no effect
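Tetracycline-induced HEK293 TREx D1 cells, force-coupled to calcium signalling, were dye-loaded with a no-wash calcium kit. Compound was pin-added after a 10 s baseline. Fluorescence was read kinetically at 1 cycle/s for 180 s, with calcium rises flagged as agonism.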
The depositor's hits bear a star; x = no result shown; ! = a repeat was not active. Cut-off read from the data, not from the text of the source, unless noted: active = activation above about 30%; inactive = the rest.

SMILES | D1 antagonist | TRHR agonist | TRHR PAM | D1 PAM | D1 ag
CCCCCNS(=O)(=O)c1cc2c3c(c1)CCC(=O)N3CCC2 | -30* | 0 | 9 | -10 | 15
CCC(=O)Nc1sc2c(c1C(N)=O)CCN(Cc1ccccc1)C2 | -11 | 39* | -3 | 1 | 166*
COc1cc(NC(=O)c2ccc(C)cc2)ccc1NC(=O)c1cc2ccccc2o1 | 4 | -1 | -4 | -6 | 4
CC(C)C(NS(=O)(=O)c1cccc2cccnc12)C(=O)Nc1ccc(OC(F)(F)F)cc1 (centres undefined) | -22 | 1 | -8 | -7 | 12
CC(C)(C)c1ccc(C(=O)NCC(c2cccnc2)N2CCc3ccccc3C2)cc1 (centres undefined) | 7 | -1 | 1 | 1 | 3
COc1ccc(CCNCC(O)COc2ccc(Cl)cc2)cc1OC (centres undefined) | 11 | 5 | 4 | -7 | 17
COc1ccc(-c2nnc(SCC(=O)Nc3cc(F)ccc3C)o2)cc1 | -39* | -1 | 13 | x | 12
O=S(=O)(c1ccc(NC(=S)NCc2ccc(F)cc2)cc1)N1CCOCC1 | -49* | 3 | -4 | -12 | 30*
O=C(NCCOc1ccccc1Cl)C(=O)NCCOc1ccccc1Cl | -5 | 0 | 4 | -1 | 5
CCC1C/C(=C/c2ccco2)C(=O)/C(=C/c2ccco2)C1 (centres undefined) | 10 | 10 | 4 | 1 | 37*
CCOc1ccc(NC(=O)c2ccc(Br)o2)c([N+](=O)[O-])c1 | -45* | 0 | -2 | -3 | 0
CC1CCC2C(=O)N(c3ccc(Cc4ccncc4)cc3)C(=O)C2C1 (centres undefined) | -30* | 1 | 1 | -8 | 11
Cc1ccc(Nc2cc(C)nc3c(C)cccc23)cc1 | -33* | 0 | -3 | -12 | 0
O=C(CNC(=O)c1ccccc1)OC1CCCCC1 | -18 | -1 | 33* | -6 | 0
COC(=O)c1cc2occc2n1CC(=O)Nc1cccc(SC)c1 | -18 | 0 | 4 | 2 | 4
Cc1ccc(S(=O)(=O)N2CCOC23CCN(C(=O)c2ccc(Cl)cc2Cl)CC3)cc1 | -24 | 1 | 32* | -4 | 22
COc1ccc(-n2c(O)c(/C=N/Nc3nc(C)cc(C)n3)c3ccccc3c2=O)cc1OC | 16 | 0 | -2 | 3 | -2
COc1ccc(C(CNC(=O)c2cc(=O)[nH]c3ccccc23)N2CCCC2)cc1 (centres undefined) | -38* | 1 | -1 | -7 | 5
COc1ccc(S(=O)(=O)Nc2cc3c(cc2N2CCOCC2)n(C)c(=O)n3C)cc1 | 2 | 0 | 0 | -3 | -1
O=[N+]([O-])c1cccc(-c2nc(-c3cccs3)c(-c3cccs3)[nH]2)c1 | -36* | -1 | 4 | -8 | 2
O=C(Nc1ccc(S(=O)(=O)N(Cc2ccccc2)c2ccccc2)cc1)c1ccc(F)cc1 | -16 | 1 | 0 | 1 | 10
S=C(Nc1ccc(Cl)c(Cl)c1)NC1CCN(Cc2ccccc2)CC1 | -43* | 4 | -8 | -6 | 47*
CCN1C(=O)/C(=c2\o/c(=C3\C=Cc4ccccc4N3CC)c(=O)n2CC)SC1=S | 9 | 0 | 1 | -5 | 1
COc1ccc(C2(C(N)=O)CCCCC2)cc1OC | -2 | 0 | -6 | 0 | 4
COc1ccc(CN(C(=O)c2ccccc2F)C2CCS(=O)(=O)C2)cc1 (centres undefined) | 8 | -1 | 1 | -1 | 1
SMILES | D1 antagonist | TRHR agonist | TRHR PAM | D1 PAM | D1 ag
COc1ccc(N2CCN(c3ncnc4c3nc3n4CCCCC3)CC2)cc1 | -35* | 0 | 1 | -4 | 9
CN(C)S(=O)(=O)c1ccc(NC(=O)CN2C(=O)NC3(CCCC3)C2=O)cc1 | -10 | 1 | 36* | -6 | 5
COc1ccc(C(=O)Nc2cccc(-c3nc4cccnc4s3)c2C)c(OC)c1 | -10 | 0 | -3 | -3 | -1
COc1ccc(CCNC(=O)CCn2c(=O)c3ccccc3n(Cc3ccccc3)c2=O)cc1OC | -4 | -2 | -2 | 0 | -3
COc1ccc(/C=C/c2ccncc2)cc1 | -34* | -1 | 1 | -9 | 2
O=C(Nc1ccccc1NC(=O)c1ccc(F)cc1)c1ccc(F)cc1 | -36* | 0 | -8 | -2 | 3
Cn1c2ccccc2c(=O)c2c(=O)n(C3CCCCC3)c(-c3cccs3)nc21 | -32* | 23 | -13 | -4 | 116*
CCOC(=O)c1c(NC(=O)c2cc(=O)c3c(C)cc(C)cc3o2)sc2c1CCC2 | -8 | 0 | -4 | 1 | 0
O=C1C(Cl)=C(NCCc2ccccc2)C(=O)N1CCc1ccccc1 | 3 | -1 | 4 | 0 | 0
COc1cc(CNn2c(C)n[nH]c2=S)cc(Cl)c1OCc1ccc(F)cc1 | -1 | -1 | 6 | -2 | 37*
COc1cc(C(=O)Nc2ccc(C(=O)NCC3CCCO3)cc2)cc(OC)c1OC (centres undefined) | -4 | 0 | 4 | -1 | 2
COc1ccc(OCc2cc(C(=O)N(C)Cc3nccn3C)no2)c2ccccc12 | -40* | -1 | -4 | -1 | 2
CC1CCN(c2nc3ccc(C(=O)NCc4ccccc4Cl)cc3s2)CC1 | 1 | 1 | -5 | 0 | 5
COc1ccc(-c2ccc3c(c2)S(=O)(=O)c2cccc(C(=O)NC[C@@H]4CCCO4)c2C3=O)cc1OC | -36* | 0 | 3 | -3 | -1
O=C(NCNC(=O)c1ccccc1)c1ccccc1 | -19 | 0 | 0 | -5 | 1
COCCn1c(-c2ccc(Br)cc2)csc1=Nc1cccnc1 | -34* | -1 | -9 | -7 | 4
CC(C)(C)NC(=O)CCc1nnc(Cc2c[nH]c3ccccc23)o1 | -51* | -1 | -10 | -3 | 3
CSc1ccc(CC2C(=O)Nc3ccccc32)cc1 (centres undefined) | 0 | 0 | 2 | 2 | -2
C=CCNC(=O)c1sc(-c2ccccc2)nc1C | -8 | 0 | 39* | -5 | 1
Cn1c(=O)cc2c3c(c(N4CCCCC4)ccc31)C(=O)c1ccccc1-2 | 3 | 1 | 2 | 3 | 2
COc1cc2nc(SCc3ccc(C)cc3)n3nc(CCn4nc(C)cc4C)nc3c2cc1OC | 2 | -1 | 14 | 6 | 1

Assay outcomes from PubChem.
